# Screen size: about 400,000 compounds; about 2,100 (0.53%) were called active. Not shown: some 14% with an inconclusive outcome. How the calls were made is not given here. This excerpt belongs to a sample that is enriched for actives.
# Molecular target: Ataxin-2 (Homo sapiens) (UniProt Q99700)
# Test: qHTS for Inhibitors of ATXN expression.
# Format: functional
# Ataxin-2 (Homo sapiens), sequence (Q99700 whole entry): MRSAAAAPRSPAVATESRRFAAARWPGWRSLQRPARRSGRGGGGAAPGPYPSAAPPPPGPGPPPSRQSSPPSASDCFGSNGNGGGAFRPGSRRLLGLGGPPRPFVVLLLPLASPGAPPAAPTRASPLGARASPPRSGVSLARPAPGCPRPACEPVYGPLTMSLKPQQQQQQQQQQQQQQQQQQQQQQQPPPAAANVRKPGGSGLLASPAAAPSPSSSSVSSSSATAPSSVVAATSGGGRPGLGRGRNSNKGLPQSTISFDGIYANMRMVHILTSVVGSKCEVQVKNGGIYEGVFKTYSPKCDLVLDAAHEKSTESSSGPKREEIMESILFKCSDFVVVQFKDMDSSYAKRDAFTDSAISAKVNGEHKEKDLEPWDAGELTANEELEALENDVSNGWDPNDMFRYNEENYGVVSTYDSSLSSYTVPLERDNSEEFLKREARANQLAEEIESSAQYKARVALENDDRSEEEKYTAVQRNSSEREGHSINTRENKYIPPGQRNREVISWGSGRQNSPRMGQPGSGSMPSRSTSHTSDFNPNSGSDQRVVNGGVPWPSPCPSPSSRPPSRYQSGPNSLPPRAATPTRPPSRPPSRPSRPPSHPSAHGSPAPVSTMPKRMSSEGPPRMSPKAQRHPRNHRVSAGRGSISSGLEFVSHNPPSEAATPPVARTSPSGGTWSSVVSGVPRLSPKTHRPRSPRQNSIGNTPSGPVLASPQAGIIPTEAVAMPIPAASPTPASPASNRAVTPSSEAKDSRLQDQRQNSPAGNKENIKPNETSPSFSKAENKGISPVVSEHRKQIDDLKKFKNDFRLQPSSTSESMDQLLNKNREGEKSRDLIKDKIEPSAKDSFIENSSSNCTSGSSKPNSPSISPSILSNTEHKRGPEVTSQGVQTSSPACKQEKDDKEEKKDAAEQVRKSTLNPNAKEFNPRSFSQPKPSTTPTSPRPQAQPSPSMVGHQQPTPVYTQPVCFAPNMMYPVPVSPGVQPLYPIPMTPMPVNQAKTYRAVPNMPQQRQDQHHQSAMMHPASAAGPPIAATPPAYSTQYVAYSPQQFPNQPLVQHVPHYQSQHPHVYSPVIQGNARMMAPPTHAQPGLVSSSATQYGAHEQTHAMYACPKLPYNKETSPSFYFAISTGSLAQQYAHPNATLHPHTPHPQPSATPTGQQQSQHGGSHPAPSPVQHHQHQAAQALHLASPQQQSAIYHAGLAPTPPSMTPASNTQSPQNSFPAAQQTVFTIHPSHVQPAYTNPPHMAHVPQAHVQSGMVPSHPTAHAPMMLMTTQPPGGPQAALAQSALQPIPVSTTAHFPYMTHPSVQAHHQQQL
row,Compound,Potency
1,CN(C)c1ccc(/C=C2\Oc3ccc(C#Cc4cccc(N)c4)cc3C2=O)cc1,inactive
2,Cc1ccc2[nH]c3ccccc3c(=O)c2c1,inactive
3,COc1ccc(-c2cc3c(=O)n(CC(=O)NCc4ccc(Cl)cc4)ncn3n2)cc1,inactive
4,Cc1ccc2nc(C)c3c(c2c1)N(c1ccc(F)cc1)CC3,inactive
5,CCOc1cccc(CN2CCCC(C(=O)c3cccc(C(F)(F)F)c3)C2)c1O (stereo unspecified),inactive
6,Cc1ccc(-c2cc(C(=O)NN3CCOCC3)c3cc(Br)ccc3n2)o1,inactive
7,COCCCn1c(C(=O)NC2CCCCC2)cc2c(=O)n3cccc(C)c3nc21,inactive
8,Cc1ccc(C(=O)N2CCN(Cc3ccc4c(c3)OCO4)CC2)cc1S(=O)(=O)N1CCOCC1,inactive
9,CC1CC(C)(C)N=C(S)N1CCC(=O)N1CCN(c2ccccc2)CC1 (stereo unspecified),inactive
10,COC(=O)c1cc(NC(=O)CN2CCN(C(C)=O)CC2)cc(C(=O)OC)c1,inactive
11,CCCC(O)(CCC)C(=O)NN(C(=O)CCl)c1cccc(C)c1,21.2 µM (active)
12,COC(=O)C1Cc2ccccc2CN1C(=O)CCl (stereo unspecified),42.3 µM (active)
13,CCN1CCN(c2cc(-c3ccccc3)nc3cc(-c4cccc(F)c4)nn23)CC1,17.8 µM (active)
14,O=C(O)COc1ccccc1/C=N/Nc1ccc(S(=O)(=O)Nc2ccc(Cl)cc2)cc1[N+](=O)[O-],inactive
15,CCOC(=O)c1ccc(NC(=O)N2C3CCCC2CC(NC(C)=O)C3)cc1 (stereo unspecified),inactive
16,Cc1cc(C)cc(NC2=C(c3ccccc3)C(=O)c3ccccc32)c1,20 µM (active)
17,O=C(O)c1cc(Cl)ccc1-c1ccc(/C=C/c2cc(C(F)(F)F)nc(O)n2)o1,inactive
18,CCc1nc2ccc(C(=O)Nc3cccc(OC)c3)cn2c1N(CCC(C)C)CCN(C)C,14.1 µM (active)
19,c1cc(-c2sc(-c3ccncc3)c(-c3ccncc3)c2-c2ccncc2)ccn1,inactive
20,CC(/C=C/C=C/c1ccccc1)=N\NC(=O)c1cccnc1,inactive
21,O=C(CSc1cn(CCNC(=O)c2cccc(C(F)(F)F)c2)c2ccccc12)Nc1ccc2c(c1)OCCO2,35.5 µM (active)
22,CCOc1ncccc1C(=O)Nc1nc(C(C)(C)C)cs1,39.8 µM (active)
23,COCc1cc(C)nc2sc(C(=O)Nc3ccccc3F)c(N)c12,inactive
24,CCN1CCCC1CNC(=O)c1ccc2c(c1)NC(=O)/C(=C\c1ccc(C)cc1)S2 (stereo unspecified),35.5 µM (active)

row,Compound,Potency
1,O=c1cc(-c2ccccc2)c2c(O)cc(O)cc2o1,inactive
2,CC(NC(=O)C12CC3CC(CC(C3)C1)C2)C(=O)N/N=C/C1=C(N2CCOCC2)C(=C\c2ccccc2)/CC1 (stereo unspecified),inactive
3,O=C(N/C(=C/c1cccc(Br)c1)C(=O)N1CCOCC1)c1ccco1,inactive
4,C/C(=N\NC(=O)c1ccc(Br)cc1)C1C(=O)c2ccccc2C1=O,35.5 µM (active)
5,COc1ccc(C(=O)Cn2c(C(C)=O)nc3ccccc32)cc1,33.6 µM (active)
6,COc1ccc(C(=O)C(CN2CCCC2)c2ccccc2)cc1 (stereo unspecified),28.2 µM (active)
7,O=C(Nc1ccc(Cl)cc1)Nc1cccc2nsnc12,inactive
8,N#Cc1cc2c(=O)n3ccccc3nc2n(Cc2cccnc2)c1=O,inactive
9,COc1ccc(NC(=O)c2c(NCc3cccc(F)c3)sc3c2CCC3)c(OC)c1,25.1 µM (active)
10,CCOc1cc(C(c2c(C)[nH]n(-c3ccccc3)c2=O)c2c(C)[nH]n(-c3ccccc3)c2=O)ccc1O,28.2 µM (active)
11,COc1ccc(-c2nc3ccccc3c(=O)n2CCOc2c(C)cccc2C)cc1,inactive
12,Cc1c(Cl)cccc1-c1ccc(/C=C(\C#N)c2nc3ccccc3[nH]2)o1,inactive
13,C#CCN1C(=O)S/C(=C\c2cc3c(cc2OC)OCO3)C1=O,inactive
14,OC[C@@H]1[C@@H](c2ccc(Cl)cc2)C(c2ccc(F)cc2)=NN1c1ccccc1,inactive
15,CCCCNC(=O)c1ccc(/C=C2\Oc3ccccc3N(C)C2=O)cc1,inactive
16,COc1ccc(C2CC(c3ccccc3)=NN2c2ccccc2)c(C(=O)O)c1OC (stereo unspecified),inactive
17,Cc1c(C(=O)Cc2ccccc2)n(C)c2ccccc12,inactive
18,CS(=O)(=O)c1ccc(C(=O)NNC(=O)c2ccccc2-n2cccc2)cc1,inactive
19,CCC1(CC)Nc2ccccc2C(=O)N1c1ccc(OC)cc1,inactive
20,Cc1cc(C)c2cc3c(N)c(C(=O)N4CCc5ccccc5C4)sc3nc2c1,inactive
21,Cc1ccc2nc3c(cc(C(=O)NCCCn4ccnc4)n3C)c(=O)n2c1,inactive
22,COc1ccc(OC)c(C2CC(=O)N3CN(c4ccccc4F)CSC3=C2C#N)c1 (stereo unspecified),inactive
23,COc1ccccc1NC(=O)c1c(C)nn(-c2ccccc2)c1Cl,inactive
24,CNC(=O)C(=O)Nc1cc2c3c(c1)CCC(=O)N3CCC2,inactive

row,Compound,Potency
1,CC(C)NS(=O)(=O)c1ccc(NC(=O)C(C)OC(=O)C2CCC2)cc1 (stereo unspecified),inactive
2,O=C1OCCN1C(=O)[C@H]1[C@H](c2ccccc2)C(c2cccc(Cl)c2)=NN1c1ccccc1,inactive
3,COc1ccc(CN2C(=O)c3cccnc3C2=O)cc1S(=O)(=O)N1CCOc2ccc(C)cc21,inactive
4,COC(=O)c1ccc(NS(=O)(=O)c2ccc3c(c2)n(C)c(=O)n3C)cc1,inactive
5,CCCCc1c(-c2ccccc2OC)ncn1CCc1ccc(OC)cc1,39.8 µM (active)
6,COCCCn1/c(=N/C(=O)c2ccncc2)c(C#N)cc2c(=O)n3cccc(C)c3nc21,inactive
7,Cc1cccn2c(=O)c3cc(C(=O)NC4CCCCCC4)sc3nc12,inactive
8,CNC(=O)/C(C#N)=C/c1c(N2CCN(c3cccc(Cl)c3)CC2)nc2c(C)cccn2c1=O,inactive
9,COc1ccccc1CCN1COc2c(cc3c(C)c(C)c(=O)oc3c2C)C1,inactive
10,CN1CCN(c2nc(-c3ccc(Cl)cc3)nc3ccccc23)CC1,inactive
11,CN(CCO)c1nc(NCc2ccccc2)c2cnn(C)c2n1,inactive
12,Nc1c(C(=O)N/N=C/c2ccccc2Cl)oc2nc(-c3ccccc3)cc(-c3ccco3)c12,inactive
13,O=[N+]([O-])c1ccccc1S(=O)(=O)N1CCN(Cc2ccccc2)CC1,inactive
14,FC(F)(F)c1ccccc1/C=N/Nc1ccccn1,inactive
15,COc1ccc(CNc2nc3ccccc3n2C(C)C)cc1,inactive
16,CCSc1nnc(-c2sc3nnc(-c4ccccc4)c(-c4ccccc4)c3c2N)o1,inactive
17,COc1ccc(-c2[nH]c(-c3ccc(C)cc3)nc2SCC(=O)NCc2ccco2)cc1OC,inactive
18,CCSc1nnc(NC(=O)c2ccc3ccccc3n2)s1,35.5 µM (active)
19,NC(=O)CC(NC(=O)c1ccc(Br)cc1)c1ccc(N2CCCCCCC2)c([N+](=O)[O-])c1 (stereo unspecified),31.6 µM (active)
20,N#CC1=C(N)N2C(=C(C#N)C1c1ccc(Br)cc1)Nc1ccccc12 (stereo unspecified),inactive
21,O=[N+]([O-])c1cccc(NC(=S)N2CCOCC2)c1,inactive
22,CCCN(CCC)Cc1c(C(=O)N/N=C/C(C)=C\c2ccco2)nnn1-c1nonc1N,25.1 µM (active)
23,CCOC(=O)c1ccc(N2C(=O)c3[nH]nc(-c4ccccc4)c3C2c2ccc(CC)cc2)cc1 (stereo unspecified),39.8 µM (active)

# — ChEMBL document CHEMBL1201862, “PubChem BioAssay data set” (2004)
